In the library only some 11% were active in any assay of this set; here they are far more common.
PI5P4K alpha inh – blocks human PI5P4K alpha kinase activity; P48426; PI5P4Kalpha enzyme, ADP-Glo luminescence, 60 min; active compounds read low; max response, %; 1.2% of 330,000 active; active = max response of -50% or lower; inconclusive = between -30% and -50%; inactive = -30% or higher; also: value at the top dose of about 77 µM; % is scaled to controls: 0 for no effect and ±100 for the full control effect
Target sequence (P48426 whole entry, looked up): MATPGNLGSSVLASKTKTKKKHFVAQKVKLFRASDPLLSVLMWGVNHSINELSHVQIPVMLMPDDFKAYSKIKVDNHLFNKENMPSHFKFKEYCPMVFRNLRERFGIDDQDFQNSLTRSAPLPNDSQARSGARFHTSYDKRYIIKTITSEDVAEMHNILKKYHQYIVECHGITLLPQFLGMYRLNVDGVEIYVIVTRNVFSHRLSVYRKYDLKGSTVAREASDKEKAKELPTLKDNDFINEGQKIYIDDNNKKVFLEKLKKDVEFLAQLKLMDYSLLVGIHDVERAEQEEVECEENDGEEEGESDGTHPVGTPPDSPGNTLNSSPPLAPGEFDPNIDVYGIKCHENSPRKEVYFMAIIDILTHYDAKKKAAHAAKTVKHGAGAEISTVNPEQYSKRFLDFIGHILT
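ADP-Glo luminescence end-point read after a 60 min room-temperature kinase reaction of PI5P4Kalpha plus substrate, initiated with ATP at 5 microM final. Buffer: 0.038 M HEPES pH 7.4, EGTA, 0.1% CHAPS, 5% DMSO.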
L3MBTL1 inh – inhibitors of human L3MBTL1. AlphaScreen L3MBTL1–H3K9me1 peptide binding. Potency, µM (series often up to 57.1 µM), without a hit: top-dose activity, negative = inhibition, usual class: inhibitors. AID 485360. Q9Y468. 0.66% of 230,000 active; also: potency is read from the fitted curve at half-maximal effect; % is scaled to controls: 0 for no effect and ±100 for the full control effect; nearly all actives have a fitted effect of over 60% in size
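Displacement of a biotinylated histone H3(1-15) peptide monomethylated at Lys9 (75 nM) from L3MBTL1 (50 nM) was measured by AlphaScreen after a 30 min room-temperature compound incubation; cefsulodin titration served as intraplate control.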
BAZ2B inh – blocks human BAZ2B; 4.4% of 360,000 active; Q9UIF8; AlphaScreen BAZ2B-H3K14Ac peptide displacement; Potency, µM (doses to about 114 µM), without a hit: at the highest dose activity change, negative = inhibition, actives largely listed as inhibitors; also: potency is read from the fitted curve at half-maximal effect; % is scaled to controls: 0 for no effect and ±100 for the full control effect; nearly all actives have a fitted effect of over 60% in size
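Inhibition is scored as reduced AlphaScreen emission. The BAZ2B/b-H3(5-23)K14Ac complex (50 nM each) in PBS pH 7.4, 0.01% Tween-20 meets compound (up to 110 uM) for 30 min at RT before bead addition.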
G9a inh – G9a (human) methyltransferase inhibition; AID 504332; G9a H3K9 monomethylation, AlphaScreen, 2 h; Potency, µM (highest dose often 102 µM), without a hit: top-dose activity, negative = inhibition, actives largely listed as inhibitors; 8.8% of 350,000 active; Q96KQ7; also: potency is read from the fitted curve at half-maximal effect; % is scaled to controls: 0 for no effect and ±100 for the full control effect; nearly all actives have a fitted effect of over 75% in size
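AlphaScreen read-out: biotin-H3K9 peptide (500 nM) methylation by 20 nM enzyme with 20 uM SAM, 2 h at room temperature after 15 min compound preincubation; anti-monomethyl H3K9 antibody plus donor/acceptor beads, 10 min dark.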
JMJD2A Tudor inh – JMJD2A Tudor domain (human) inhibition; AlphaScreen JMJD2A-Tudor / H3K4me3 peptide binding; Potency, µM (titrated, usually from 114 µM), for inactives: top-dose activity change, negative = inhibition, hits mostly inhibitors; 4.4% of 390,000 active; AID 504339; also: potency is read from the fitted curve at half-maximal effect; % is scaled to controls: 0 for no effect and ±100 for the full control effect; nearly all actives have a fitted effect of over 50% in size
HP1b chromo inh – inhibitors of HP1-beta chromodomain binding to methylated histone tails; AID 540317; P83916; Potency, µM (series often up to 114 µM), without a hit: at the highest dose activity change, negative = inhibition, hits mostly inhibitors; 0.56% of 390,000 active; AlphaScreen HP1-beta / biotin-H3K9me3 peptide binding; also: potency is read from the fitted curve at half-maximal effect; nearly all actives have a fitted effect of over 70% in size
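HP1-beta protein (50 nM final) preincubated 30 min at room temperature with biotinylated H3(1-18)K9me3 peptide (50 nM) in PBS pH 7.4, 0.01% Tween-20, then compound added for 30 min. AlphaScreen streptavidin donor/nickel chelate acceptor beads (10 ug/mL final), 30 min dark, luminescence read.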
* hit, by the source's call; ? = inconclusive; · = no result given; [ ] = remark or other dose. Unless noted, calls follow the shape of the dose curve; as a rule, active = well fitted inhibition curve with a large enough effect; inconclusive = small, poorly fitted or top-dose-only effect; inactive = no such curve, though single readings can be large or run the other way.

SMILES | PI5P4K alpha inh | L3MBTL1 inh | BAZ2B inh | G9a inh | JMJD2A Tudor inh | HP1b chromo inh
S=c1[nH]nc(COc2ccc(Cl)cc2)n1-c1ccccc1 | -8 | 2%[2.29 µM] | -5% | 15%[0.501 µM] | -19% | 23%
COCCn1c(CCC(=O)O)ccc1-c1cccs1 | 8 | -2% | -30% | 50µM* | -15% | 17%
O=C(O)/C=C/C(=O)NC1CCS(=O)(=O)C1 (stereo unspecified) | -2 | 8% | ? | 3.2µM* | -7% | 57%
NC(=O)[C@@H]1CCCNc2c(F)cc([N+](=O)[O-])cc2C(=O)N[C@@H](CO)C(=O)NCC(=O)N1 | -4 | 3% | -10% | ? | -12% | 21%
CCNC(=O)CCS(=O)(=O)c1ccc2ccccc2c1 | · | -6% | -4% | 7.1µM* | -3% | 19%
Cc1cc(Cl)cc(C)c1OCCCCn1ccnc1 | · | -2% | -39% | 32µM* | ? | 27%
O=[N+]([O-])c1cc(/C=N/N2CCN(Cc3ccccc3)CC2)ccc1Cl | 5 | -8% | 11µM* | 28µM* | ? | ?
O=C(N1CCOCC1)C1(c2ccc(Cl)cc2)CCCC1 | 10 | · | 0% | 7%[59 µM] | -1% | 23%
O=C(O)c1cc(-c2ccc(/C=C3\NC(=O)N(c4ccc(Cl)cc4)C3=O)o2)ccc1Cl | ? | 7.9µM* | 45µM* | 10µM* | 32µM* | ?
CCOC(=O)c1ccc(NC(=O)Cn2nc(SC)c(S(=O)(=O)c3ccc(Cl)cc3)c2N)cc1 | · | · | -20% | -4%[59 µM] | -23% | 28%
CCn1c2ccccc2c2cc(NC(=O)COC(=O)c3ccc(NC(=O)CC#N)cc3)ccc21 | ? | 32µM* | ? | ? | -16% | 0%
C=CCNCCCOc1ccc(Cl)cc1C(C)(C)C | 25 | 6% | 40µM* | 10µM* | 4.5µM* | ?
CCc1ccc(/C=C2\SC(=S)N(CCC(=O)NCCCN3CCOCC3)C2=O)cc1 | 1 | · | 35µM* | · | ? | -8%
COc1ccccc1C(=O)Nc1ccc2nc(SCCOc3ccccc3C)sc2c1 | · | · | 10% | 46%[59 µM] | 22% | 51%
CN(C(=O)/C=C/c1ccc([N+](=O)[O-])s1)c1ccccc1 | 0 | -25% | 40µM* | 45µM* | ? | -14%
COc1ccc(CCC(=O)NC2CC(=O)N(c3ccc(C)c(C)c3)C2)cc1 (stereo unspecified) | · | · | -1% | -7%[59 µM] | -2% | 38%
CC1(C)CC2(C)OC(=N)C1(C#N)C2(C#N)C#N (stereo unspecified) | -8 | 0% | -5% | 56µM* | -3% | 34%
Cc1cccc([S+](=O)([O-])NC2CCN(C#N)CC2)c1 | · | · | · | · | 7% | ·
COc1cc(CN2CCCCC2C(=O)Nc2ccc(Oc3ccccc3)nc2)ccc1O (stereo unspecified) | 13 | · | -18% | 5.6µM* | -28% | 18%
COc1ccc(NC(=O)CSc2nc3nc(C)c(Cc4ccccc4)c(C)n3n2)cc1OC | · | · | -19% | 1%[59 µM] | -24% | 17%
Cc1[nH]c2ccc(C(=O)N3CCN(c4ccccc4F)CC3)cc2c1C | · | · | ? | ? | 89µM* | ?
CN1CCN(C(c2ccccc2)c2nnnn2Cc2ccccc2)CC1 (stereo unspecified) | 2 | -1% | 6% | 20%[59 µM] | -8% | 14%
CCCOc1ccc(CN(C(=O)Cc2coc3ccc(CC)cc23)C2CCS(=O)(=O)C2)cc1 (stereo unspecified) | · | · | -20% | -23%[59 µM] | -21% | 28%
CCOc1ccc2[nH]c(=O)c(CN(Cc3nnnn3Cc3ccco3)C3CCCCC3)cc2c1 | 1 | · | 45µM* | ? | -27% | 2%
COC(=O)C1=C(C(=O)OC)[C@@H]2N(C)c3ccc(OC)cc3[C@@]23C[C@@H](C(=O)OC)N(C(=O)c2cccs2)C3=N1 | 2 | -5% | 50µM* | 40µM* | ? | ?
